This is an account of results in PubChem BioAssay (NCATS).

Assay [1] can be described thus: Cell Viability - SH-SY5Y (AID 544; active = well fitted curve in the direction sought with a large enough effect; an effect the other way counts as inactive or inconclusive;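 also: cells exposed to compound for 40 hours; 0% = DMSO alone and -100% = 100 µM tamoxifen; nearly all actives have a fitted effect of over 55% in size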). Put shortly: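 Quantitative HTS in SH-SY5Y neuroblastoma cells, 40 hr treatment at 37 °C, ATP content by luciferase luminescence; AC50 from Hill fits.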
Assay [2] in a line: Cellular Toxicity (caspase-3) NIH 3T3 (AID 666; active = well fitted curve in the direction sought with a large enough effect; an effect the other way counts as inactive or inconclusive;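 also: caspase signal read after 16 h compound exposure; 0% = DMSO basal and 100% = 100 µM tamoxifen stimulation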). Put shortly: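 Activity: caspase-3/7 induction, NIH 3T3 cells, 16 hr treatment at 37°C, luminescent Caspase-Glo detection; AC50 via Hill equation.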
A short description of assay [3]: Cell Viability - LYMP2-015 (AID 971; active = well fitted curve in the direction sought with a large enough effect; an effect the other way counts as inactive or inconclusive;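 also: 0% = DMSO only and full effect = 92 µM tetraoctylammonium bromide; nearly all actives have a fitted effect of over 55% in size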). In a few lines:
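AC50 values reflect Hill-model fits of ATP-based luminescence (CellTiter-Glo) from a human lymphoblastoid line, 2500 cells/well, treated 24 hr at 37 C.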

For assay [4], the target named is Estrogen receptor (Homo sapiens) (UniProt P03372). Nature of the assay: qHTS assay for small molecule agonists of estrogen receptor alpha signaling (AID 588514).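 Also: 0% = vehicle only and 100% = reference agonist; nearly all actives have a fitted effect of over 70% in size.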 Put shortly:
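Fluorescence from CCF4 cleavage reports ER-alpha-driven beta-lactamase expression in HEK 293 cells treated 18 hrs at 37 C. Data normalized to 17-beta-estradiol (20 nM) and DMSO, fitted to Hill equation.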

In assay [5] the target is Bile acid receptor (Homo sapiens) (UniProt Q96RI1). The experiment in a line: qHTS assay for small molecule antagonists of farnesoid X receptor signaling (AID 588526). Also: % is scaled to controls: 0 for no effect and ±100 for the full control effect. In a few lines:
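Concentration-response titrations were fitted to the Hill equation for half-maximal inhibition and maximal response, with data normalised to 50 uM chenodeoxycholic acid and DMSO control wells. Cells: FXR-UAS-bla HEK293T, dialyzed FBS.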
(In general: qHTS replaces the single test concentration by a dilution series.)

Assay [6] deals with Glucocorticoid receptor (Homo sapiens) (UniProt P04150). Nature of the assay: qHTS assay for small molecule agonists of glucocorticoid receptor signaling (AID 588532; active = well fitted curve in the direction sought with a large enough effect in the signal ratio, with a control signal flat; the % refers to the signal ratio;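 also: 100% = dexamethasone at 0.1 µM and 0% = DMSO only wells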). Particulars: HeLa MMTV-bla, beta-lactamase ratio, agonist, 18 h; stronger effect = higher value; percent of dexamethasone control, DMSO zero. Put shortly: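 Titration series, up to 92 uM, applied to GRE-bla HeLa cells for 18 h at 37 C. Detection by CCF4 FRET substrate after 2 h at RT.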

Assay [7] shares this target. The experiment in a line: qHTS assay for small molecule antagonists of glucocorticoid receptor signaling (AID 588533; active = well fitted inhibition curve with a large enough effect in the signal ratio, with a control signal flat, not every such curve was filed as active; the % refers to the signal ratio;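 also: cells stimulated with 2 nM dexamethasone as agonist; % is scaled to controls: 0 for no effect and ±100 for the full control effect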). Put shortly:
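Antagonist-mode qHTS: compound titrations added to GRE-bla HeLa cells, then dexamethasone 2 nM final; 18 h, 37 C. CCF4 FRET fluorescence normalized to dexamethasone and DMSO; IC50 from Hill fit.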

Assay [8] is described as follows: qHTS assay for small molecule antagonists of peroxisome proliferator-activated receptor delta signaling (AID 588535; active = well fitted inhibition curve with a large enough effect in the signal ratio, with a control signal flat, not every such curve was filed as active; the % refers to the signal ratio;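 as to max response: cells co-treated with a PPAR-delta agonist as stimulator during compound exposure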). Particulars: HEK293T PPARd-UAS-bla, beta-lactamase FRET ratio, 18 h; 460 nm channel. Put shortly: (§1)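 Compounds tested in titration on PPAR-delta-UAS-bla HEK293T cells grown in charcoal/dextran-stripped serum (2%); beta-lactamase activity read via CCF4 emission at 460 and 530 nm.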

The target of assay [9] is Peroxisome proliferator-activated receptor delta (Homo sapiens) (UniProt Q03181). The assay is described as above. In a few lines:
as §1

The target of assay [10] is Peroxisome proliferator-activated receptor gamma (Homo sapiens) (UniProt P37231). Nature of the assay: qHTS assay for small molecule antagonists of peroxisome proliferator-activated receptor gamma signaling (AID 588537; active = well fitted inhibition curve with a large enough effect in the signal ratio, with a control signal flat, not every such curve was filed as active; the % refers to the signal ratio;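 also: reporter cells co-stimulated with 50 nM rosiglitazone agonist during compound treatment; % of control where 0% means no effect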). In a few lines: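 HEK293 cells, PPAR-gamma-UAS-bla, 3000/well. Pre-incubation 6-6.5 h, 37 C. Compound titration with rosiglitazone 50 nM final, 16 h. CCF4 dye, 2 h RT, dual-emission fluorescence.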

Assay [11] concerns the target Vitamin D3 receptor (Homo sapiens) (UniProt P11473). Nature of the assay: qHTS assay for small molecule antagonists of vitamin D receptor signaling (AID 588541).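 Also: receptor activated by calcitriol during compound treatment; series mostly up to about 77 µM; % is scaled to controls: 0 for no effect and ±100 for the full control effect.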 In a few lines:
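VDR-UAS-bla HEK293T cells (2000/well, 2% charcoal-stripped FBS) were treated with titrated compounds plus 1-alpha,25-dihydroxyvitamin D3 (50 nM or 3 nM final) for 16 h at 37 C. CCF4 beta-lactamase fluorescence was read; Hill fits gave IC50.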

Assay [12] has the same target. The experiment in a line: qHTS assay for small molecule agonists of vitamin D receptor signaling (AID 588543).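 Also: 0% = DMSO basal and 100% = reference agonist control.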 In a few lines: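 Reporter cells (HEK293T, VDR-UAS-bla) were seeded in medium with 2% charcoal-stripped serum and incubated 5 h, then compounds in concentration series were added for 16 h at 37 °C. Stimulation was scaled between DMSO basal and 50 nM 1α,25-dihydroxyvitamin D3.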

The nature of assay [13]: qHTS assay for small molecule agonists of the antioxidant response element (ARE) signaling pathway (AID 651741; active = well fitted activation curve with a large enough effect in the signal ratio; the % refers to the signal ratio; also: potency is read from the fitted curve at half-maximal effect; as to activation: % of control where 0% means no effect). Put shortly: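 Beta-lactamase reporter expression driven by the antioxidant response element in HepG2 cells was detected by fluorescence with LiveBLAzer B/G FRET substrate (2 h, room temperature) following 16 h compound treatment at 37 C.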
Assay [14] can be described thus: qHTS assay for small molecule activators of the nuclear factor-kappa B (NF-kB) signaling pathway (AID 651749; active = well fitted activation curve with a large enough effect in the signal ratio; the % refers to the signal ratio; also: series mostly up to about 77 µM; % of control where 0% means no effect). Particulars: NF-kB-bla ME-180 cells, beta-lactamase FRET ratio, 16 h; stronger effect = higher value. In a few lines: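 Beta-lactamase reporter expression, controlled by NF-kB response elements in ME-180 cells, was quantified fluorometrically via FRET disruption; cells at 2,000/well had been incubated with 23 nL test compound for 16 hr.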

Assay [15] in a line: qHTS assay to identify small molecules that stimulate interleukin-8 (IL-8) secretion (AID 651758; active = well fitted activation curve with a large enough effect in the signal ratio; the % refers to the signal ratio; also: potency is read from the fitted curve at half-maximal effect; as to activation: 0% is about no effect). In a few lines:
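Quantitative HTS in THP-1 monocytic cells at 2000 cells per well, with 16 hrs compound incubation at 37 C. IL-8 in the medium was then quantified by HTRF immunoassay, read after 1-3 hrs at room temperature.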

For assay [16], the target named is Nuclear receptor ROR-gamma (Homo sapiens) (UniProt P51449). The experiment in a line: qHTS assay for small molecule antagonists of the retinoid-related orphan receptor gamma (ROR-gamma) signaling pathway (AID 651802; active = well fitted curve in the direction sought with a large enough effect; an effect the other way counts as inactive or inconclusive;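 also: luciferase reporter luminescence driven by ROR response element; series mostly up to about 92 µM; % is scaled to controls: 0 for no effect and ±100 for the full control effect; nearly all actives have a fitted effect of over 60% in size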). In a few lines: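 Doxycycline-induced reporter activity in engineered CHO cells (TET-inducible ROR, RORE-LUC) was measured by luminescence after 16hr compound exposure at 37C.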

Assay [17] addresses Retinoic acid receptor RXR-alpha (Homo sapiens) (UniProt P19793). The experiment in a line: qHTS assay for small molecule antagonists of retinoid X receptor alpha signaling (AID 588546; active = well fitted inhibition curve with a large enough effect in the signal ratio, with a control signal flat, not every such curve was filed as active; the % refers to the signal ratio;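 also: cells stimulated with 9-cis-retinoic acid as agonist; % is scaled to controls: 0 for no effect and ±100 for the full control effect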). To be noted: HEK293T RXRa-UAS-bla, beta-lactamase ratio, antagonist mode. Put shortly:
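Beta-lactamase reporter inhibition, read as CCF4 fluorescence ratio (ex 405, em 460/530 nm) after 2 h at RT. HEK293T UAS-bla cells, 2500/well, were stimulated with 9-cis-RA at 500 or 100 nM final alongside test compound for 18 h at 37 C.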

Assay [18] is described as follows: Cell Viability - LYMP1-002 - Assay at 40 hr (AID 994; active = well fitted curve in the direction sought with a large enough effect; an effect the other way counts as inactive or inconclusive;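 also: 0% = DMSO only and full inhibition = 92 µM tetraoctylammonium bromide; nearly all actives have a fitted effect of over 60% in size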). In a few lines:
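Concentration-dependent ATP loss after 40 hr treatment at 37 C defined toxicity; AC50 values were obtained by fitting the standard Hill equation.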

The nature of assay [19]: qHTS assay for cell viability of the p53RE-bla HCT-116 cell line (AID 743292; active = well fitted curve in the direction sought with a large enough effect; an effect the other way counts as inactive or inconclusive; also: % is scaled to controls: 0 for no effect and ±100 for the full control effect; nearly all actives have a fitted effect of over 55% in size). Put shortly:
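Readout: CellTiter-Glo luminescence after 30 min RT. Treatment: compounds in DMSO, 16 h, 37 C. Cells: CellSensor p53RE-bla HCT-116, 4,000/well, preincubated 5 h.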

Assay [20] in a line: Cell Viability - LYMP2-021 (AID 974; active = well fitted curve in the direction sought with a large enough effect; an effect the other way counts as inactive or inconclusive;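 also: compound exposure lasts 24 hours at 37 °C; % is scaled to controls: 0 for no effect and ±100 for the full control effect; nearly all actives have a fitted effect of over 55% in size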). In a few lines:
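In qHTS format, compounds are tested against 2500 lymphoblastoid cells per well for 24 h; viable cell number is inferred from ATP-driven luciferase light, and Hill-equation fitting yields AC50 values.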

Where “and” joins values, the source holds several entries; their conditions need not be identical. Equal values may be shown once. Results filed as inconclusive are left out. Calls of active or inactive are those of the source. Unless noted, calls follow the shape of the full dose curve.

Chain of Vitamin D3 receptor (Homo sapiens) (P11473 whole entry, looked up): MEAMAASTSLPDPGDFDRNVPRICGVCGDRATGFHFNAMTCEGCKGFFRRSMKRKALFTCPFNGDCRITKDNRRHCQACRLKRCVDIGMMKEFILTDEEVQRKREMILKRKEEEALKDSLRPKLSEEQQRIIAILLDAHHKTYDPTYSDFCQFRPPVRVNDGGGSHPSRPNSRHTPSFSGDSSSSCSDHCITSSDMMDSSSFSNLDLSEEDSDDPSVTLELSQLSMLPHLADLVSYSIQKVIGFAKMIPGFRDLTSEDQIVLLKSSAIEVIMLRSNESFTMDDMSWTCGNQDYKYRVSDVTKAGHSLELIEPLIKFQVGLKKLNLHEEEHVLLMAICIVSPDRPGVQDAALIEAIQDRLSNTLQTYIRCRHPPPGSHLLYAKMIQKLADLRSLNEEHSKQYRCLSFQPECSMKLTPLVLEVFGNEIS
Chain of Glucocorticoid receptor (Homo sapiens) (P04150 whole entry, looked up): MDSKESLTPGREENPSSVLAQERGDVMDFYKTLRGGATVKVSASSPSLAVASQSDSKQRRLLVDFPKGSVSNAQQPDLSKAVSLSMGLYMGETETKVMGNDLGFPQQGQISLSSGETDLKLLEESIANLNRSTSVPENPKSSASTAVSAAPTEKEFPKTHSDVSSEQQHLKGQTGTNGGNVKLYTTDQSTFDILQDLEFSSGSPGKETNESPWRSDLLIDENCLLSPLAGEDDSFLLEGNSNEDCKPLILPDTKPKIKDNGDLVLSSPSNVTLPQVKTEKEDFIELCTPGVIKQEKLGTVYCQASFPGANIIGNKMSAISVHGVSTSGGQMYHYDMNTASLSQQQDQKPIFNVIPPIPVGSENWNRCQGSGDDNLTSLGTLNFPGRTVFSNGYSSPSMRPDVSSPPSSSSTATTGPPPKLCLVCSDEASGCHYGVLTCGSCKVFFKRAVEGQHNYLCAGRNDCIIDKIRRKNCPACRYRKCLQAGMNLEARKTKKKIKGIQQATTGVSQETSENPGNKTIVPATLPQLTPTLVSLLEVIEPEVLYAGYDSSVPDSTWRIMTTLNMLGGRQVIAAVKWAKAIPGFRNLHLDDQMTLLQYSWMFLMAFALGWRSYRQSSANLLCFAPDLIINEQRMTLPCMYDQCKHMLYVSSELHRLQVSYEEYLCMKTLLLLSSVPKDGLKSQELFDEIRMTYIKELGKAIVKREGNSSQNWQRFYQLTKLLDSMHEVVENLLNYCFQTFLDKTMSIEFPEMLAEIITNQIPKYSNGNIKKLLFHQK
Chain of Peroxisome proliferator-activated receptor delta (Homo sapiens) (Q03181 whole entry, looked up): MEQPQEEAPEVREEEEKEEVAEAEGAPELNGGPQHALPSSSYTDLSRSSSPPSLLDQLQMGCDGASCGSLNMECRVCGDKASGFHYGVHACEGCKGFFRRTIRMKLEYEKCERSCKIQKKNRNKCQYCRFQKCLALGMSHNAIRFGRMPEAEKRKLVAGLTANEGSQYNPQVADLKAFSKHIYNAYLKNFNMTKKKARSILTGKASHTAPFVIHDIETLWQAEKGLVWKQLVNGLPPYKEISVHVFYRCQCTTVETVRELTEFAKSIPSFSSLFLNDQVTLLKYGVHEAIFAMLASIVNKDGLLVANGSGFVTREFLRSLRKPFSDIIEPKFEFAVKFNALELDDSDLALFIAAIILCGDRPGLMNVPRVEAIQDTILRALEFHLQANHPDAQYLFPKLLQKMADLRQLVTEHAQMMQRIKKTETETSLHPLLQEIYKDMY
Chain of Peroxisome proliferator-activated receptor gamma (Homo sapiens) (P37231 whole entry, looked up): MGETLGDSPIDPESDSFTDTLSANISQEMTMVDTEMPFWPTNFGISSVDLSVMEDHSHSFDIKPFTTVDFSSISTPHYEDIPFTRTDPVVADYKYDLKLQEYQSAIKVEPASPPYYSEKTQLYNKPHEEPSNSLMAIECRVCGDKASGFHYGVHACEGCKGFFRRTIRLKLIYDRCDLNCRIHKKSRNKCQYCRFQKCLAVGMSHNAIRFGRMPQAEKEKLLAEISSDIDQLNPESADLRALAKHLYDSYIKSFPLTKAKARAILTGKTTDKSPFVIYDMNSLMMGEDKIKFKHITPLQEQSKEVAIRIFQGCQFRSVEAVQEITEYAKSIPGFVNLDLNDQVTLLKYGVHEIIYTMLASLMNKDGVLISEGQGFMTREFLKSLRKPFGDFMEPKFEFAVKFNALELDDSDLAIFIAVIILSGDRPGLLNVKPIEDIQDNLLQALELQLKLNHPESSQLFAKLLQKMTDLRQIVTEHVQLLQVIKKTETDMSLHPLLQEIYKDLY
Chain of Estrogen receptor (Homo sapiens) (P03372 whole entry, looked up): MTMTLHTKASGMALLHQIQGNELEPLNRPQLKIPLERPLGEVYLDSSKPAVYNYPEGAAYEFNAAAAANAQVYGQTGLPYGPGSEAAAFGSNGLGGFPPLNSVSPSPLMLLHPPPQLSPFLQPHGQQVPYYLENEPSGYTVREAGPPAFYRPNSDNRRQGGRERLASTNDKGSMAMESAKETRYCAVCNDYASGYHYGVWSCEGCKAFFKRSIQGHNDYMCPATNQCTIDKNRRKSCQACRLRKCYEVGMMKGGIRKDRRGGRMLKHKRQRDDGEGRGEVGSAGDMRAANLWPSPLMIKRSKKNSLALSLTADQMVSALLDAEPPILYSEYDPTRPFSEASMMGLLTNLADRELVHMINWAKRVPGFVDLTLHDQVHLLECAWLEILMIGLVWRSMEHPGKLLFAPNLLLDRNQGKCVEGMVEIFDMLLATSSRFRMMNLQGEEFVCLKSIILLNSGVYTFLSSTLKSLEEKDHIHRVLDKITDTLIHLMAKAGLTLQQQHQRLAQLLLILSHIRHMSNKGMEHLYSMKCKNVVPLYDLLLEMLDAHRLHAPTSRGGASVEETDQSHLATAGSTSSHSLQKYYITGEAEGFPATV
Chain of Retinoic acid receptor RXR-alpha (Homo sapiens) (P19793 whole entry, looked up): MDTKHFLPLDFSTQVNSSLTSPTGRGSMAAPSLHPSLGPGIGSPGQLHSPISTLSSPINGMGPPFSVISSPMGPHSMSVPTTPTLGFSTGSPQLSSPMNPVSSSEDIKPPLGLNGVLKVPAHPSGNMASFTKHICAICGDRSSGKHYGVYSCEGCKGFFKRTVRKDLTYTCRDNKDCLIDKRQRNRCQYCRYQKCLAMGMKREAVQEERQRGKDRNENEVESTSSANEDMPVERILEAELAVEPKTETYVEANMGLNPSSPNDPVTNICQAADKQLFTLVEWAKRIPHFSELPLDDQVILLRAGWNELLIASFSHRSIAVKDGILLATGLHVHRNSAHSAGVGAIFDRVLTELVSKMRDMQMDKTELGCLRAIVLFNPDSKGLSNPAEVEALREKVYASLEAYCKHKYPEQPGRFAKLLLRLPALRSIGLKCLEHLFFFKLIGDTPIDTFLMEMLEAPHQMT
Chain of Bile acid receptor (Homo sapiens) (Q96RI1 whole entry, looked up): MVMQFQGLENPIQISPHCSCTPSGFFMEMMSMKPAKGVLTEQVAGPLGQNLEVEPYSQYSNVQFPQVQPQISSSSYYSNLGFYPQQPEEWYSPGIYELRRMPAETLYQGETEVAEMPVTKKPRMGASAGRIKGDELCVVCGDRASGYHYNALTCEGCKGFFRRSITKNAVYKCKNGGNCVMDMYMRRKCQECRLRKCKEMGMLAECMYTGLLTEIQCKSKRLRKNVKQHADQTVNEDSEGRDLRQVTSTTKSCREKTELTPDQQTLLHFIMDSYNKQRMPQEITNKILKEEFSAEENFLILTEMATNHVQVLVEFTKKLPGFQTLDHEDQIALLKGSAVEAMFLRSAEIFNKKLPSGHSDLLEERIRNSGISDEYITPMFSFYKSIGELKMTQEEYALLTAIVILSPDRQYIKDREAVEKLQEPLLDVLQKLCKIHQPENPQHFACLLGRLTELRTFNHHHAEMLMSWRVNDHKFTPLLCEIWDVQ
Chain of Nuclear receptor ROR-gamma (Homo sapiens) (P51449 whole entry, looked up): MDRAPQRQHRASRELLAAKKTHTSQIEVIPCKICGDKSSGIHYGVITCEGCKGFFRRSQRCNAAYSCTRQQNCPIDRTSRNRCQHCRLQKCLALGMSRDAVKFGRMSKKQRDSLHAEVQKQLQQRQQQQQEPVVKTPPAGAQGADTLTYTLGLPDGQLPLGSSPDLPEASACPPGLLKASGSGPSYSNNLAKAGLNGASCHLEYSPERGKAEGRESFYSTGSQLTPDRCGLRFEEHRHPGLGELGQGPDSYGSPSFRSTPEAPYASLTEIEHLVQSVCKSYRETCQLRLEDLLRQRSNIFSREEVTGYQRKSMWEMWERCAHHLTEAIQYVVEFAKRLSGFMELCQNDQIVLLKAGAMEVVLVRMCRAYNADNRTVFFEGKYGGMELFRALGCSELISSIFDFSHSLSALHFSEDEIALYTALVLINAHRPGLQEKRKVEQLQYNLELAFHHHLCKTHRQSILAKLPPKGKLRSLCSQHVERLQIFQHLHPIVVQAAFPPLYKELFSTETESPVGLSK

With `CCO`, the Potency result in assay [1], in assay [3], in [4], in assay [7], in assay [9] and in assay [13] was “inactive” each time. The Potency result in [15] and in assay [16] was “inactive” in each case. In addition, the molecule was classed as inactive in assay [2], in assay [5], in assay [10], in assay [11] and in assay [12]. Moreover, the figures for the activation in assay [6] and in [14] were -4.6% (inactive) and -0.227% (inactive), respectively. Also, the max response in assay [8] is -20.9%.
Turning to `Cc1ccc(N)c([N+](=O)[O-])c1`, the Potency entry in assay [1], in [4], in [7] and in assay [9] was “inactive” throughout. Besides, the activation in [6] is 2.77% (inactive) and 13.2% (inactive). The max response in assay [8] is -16.3% and -11.9%; in assay [17] it was -0.0872% (inactive) and -10.2% (inactive). The molecule was called inactive in assay [10], in assay [11] and in assay [12].
As for `COc1ccc2nc(N)sc2c1`, the Potency entry in [1], in assay [3], in assay [18], in assay [4], in [7] and in [16] was “inactive” throughout. Further, the Potency result in assay [19] is “inactive”. For the same molecule, the activation in assay [6] was -7.22% (inactive) and -9.63% (inactive). The outcome in assay [11] and in assay [12] was inactive. In addition, the Potency in [13] was 54.5 µM (active).
Turning to `CC1=CC(C)(C)Nc2ccccc21`, the Potency entry in assay [1], in assay [4], in [9], in assay [15], in [16] and in assay [19] was “inactive” throughout. Besides, the max response in [8] was 34.8% and 1.74%; in assay [17] it was 7.64% (inactive) and -0.906% (inactive). Further, the call in [10], in [11] and in assay [12] was inactive.
On to `CN(C)CCCCCCN(C)C`, for which the Potency entry in [3], in assay [18], in [7], in [9], in assay [13] and in assay [19] was “inactive” in each case. In addition, the molecule was classed as inactive in assay [5], in assay [11] and in assay [12]. In addition, the max response in assay [8] is 53.3%.
Regarding `c1ccc2c(c1)[nH]c1ccccc12`, the Potency entry in assay [1], in assay [4], in assay [7], in assay [9], in assay [13] and in assay [19] was “inactive” each time. The activation in assay [6] is -0.462% (inactive) and 14.4% (inactive). The max response in assay [8] was -0.442% and 48.8%. Also, the result in assay [10] was inactive.
As for `S=C1NC=NC2N=CNC12` (centres undefined), the outcome in [12] was inactive. The Potency in [13] was 23.7 µM (active); in assay [15], 42.2 µM (active). In addition, the activation in [14] was 1.89% (inactive). In addition, the Potency entry in assay [16] was “inactive”.
Take `CC(C)=CCCC(C)CCO` (centres undefined): the Potency result in assay [1], in [18], in assay [4], in assay [7], in assay [9] and in [13] was “inactive” throughout. In addition, the Potency result in assay [16] is “inactive”. For the same molecule, the call in assay [2] and in [10] was inactive. The activation in assay [6] is 0.913% (inactive) and 4.62% (inactive); in assay [14], 0.223% (inactive) and -0.597% (inactive). In addition, the max response in [8] is 6.53% and 29.8%; in assay [17] it was -7.24% (inactive) and 2.51% (inactive).
For `CCCCCCCCCCCCCCC1CO1` (centres undefined), the Potency result in assay [1], in assay [4], in [7], in assay [9], in [13] and in assay [16] was “inactive” each time. Moreover, the result in assay [2], in [10], in assay [11] and in [12] was inactive. In addition, the activation in [6] was 1.74% (inactive) and -2.57% (inactive). Further, the max response was 14.3% in assay [8]; 5.21% (inactive) and -18.5% (inactive) in assay [17].
For the molecule `CCCCOCCO`, the Potency result in [1], in [18], in assay [4], in [7], in assay [9] and in [13] was “inactive” in each case. The Potency entry in assay [15] and in assay [16] was “inactive” throughout. The molecule was called inactive in assay [5], in [10], in assay [11] and in [12]. Further, the activation in assay [6] was -3.83% (inactive) and -1.18% (inactive); in assay [14], 0.401% (inactive) and -0.541% (inactive) and 0.482% (inactive). For the same molecule, the max response in assay [8] is 1.73% and 13.5% and -16.7%; in [17], 8.5% (inactive) and -5.75% (inactive) and -0.568% (inactive).
As to `COc1c2ccoc2cc2oc(=O)ccc12`, the result in [2], in assay [10], in assay [11] and in assay [12] was inactive. Moreover, the Potency entry in assay [20], in assay [4], in assay [16] and in assay [19] was “inactive” each time. Moreover, the activation in assay [6] was 3.88% (inactive). In addition, the max response in [17] is 23.4% (inactive).
